PubChem BioAssay (EPA / NIEHS)
Inconclusive results are not listed. Calls of active or inactive are those of the source. The calls were made as follows: active = hit-call score of the fitted dose curve at least 0.9, where 1 is the maximum; inconclusive = response in the unintended direction; inactive = score below 0.9.

Experiment: CLD_ACTIN_24hr: CellzDirect (CLD) Gene Expression Assay for Baseline Control (Actin) at 24 hours (AID 2283670)
Experimental: CLD_24hr is a cell-based, multiplexed-readout assay that uses hepatocyte, a human liver primary cell, with measurements taken at 24 hours after chemical dosing in a 96-well plate.CLD_ACTIN_24hr is one of 16 assay component(s) measured or calculated from the CLD_24hr assay. It is designed to make measurements of mRNA induction, a form of inducible reporter, as detected with chemiluminescence signals by Quantitative Nuclease Protection Assay (qNPA) technology.Data from the assay component CLD_ACTIN_24hr was analyzed at the endpoint, CLD_ACTIN_24hr, in the positive analysis fitting direction relative to DMSO as the negative control and baseline of activity. Using a type of inducible reporter, gain-of-signal activity can be used to understand changes in the reporter gene as they relate to the gene ACTA1. Furthermore, this assay endpoint can be referred to as a secondary readout, because this assay has produced multiple assay endpoints where this one serves a background control function. To generalize the intended target to other relatable targets, this assay endpoint is annotated to the background measurement intended target family, where subfamily is baseline control.
Human hepatocyte cultures were treated daily for two consecutive days with fresh dosing solutions containing appropriate concentrations of the 320 ToxCast chemicals (chemical identities were blinded to CellzDirect and other ToxCast collaborators), vehicle control (0.2% DMSO), and positive control inducers as summarized in Table 1. Due to the large number of treatment groups and chemicals examined, the ToxCast chemicals were divided into two groups (spanning two independent cultures of hepatocytes from separate donor preparations (Hu778: ToxCast plates 1 and 2; Hu776: ToxCast plates 3 and 4). Each preparation of human hepatocyte cultures was treated with respective vehicle control, medium only control, set of six positive controls/reference chemicals for the five hepatic receptor pathways, and a subset of eight of the ToxCast chemicals (indoxacarb, pyrithiobac-sodium, norflurazon, cyhalofop-butyl, methomyl, thiram, acetochlor, and propiconazole). These replicate data, coupled with internal replicates designed within the blinded ToxCast chemical library, provided additional data to evaluate interindividual differences between hepatocyte preparations and their potential impact on chemical profiles.Cell morphology and integrity were evaluated using phase-contrast microscopy as an indicator of hepatocyte cell health (Tyson & Green, 1987). Cultures for each treatment group (i.e., media, vehicle [0.2% DMSO], positive control inducers [multiple concentrations], and the ToxCast chemicals [multiple concentrations]) were observed and cell morphology was assessed relative to vehicle control cultures at each harvest time point (0, 6, 24, or 48 h). […] Images were evaluated at the conclusion of the study to assess changes in cell integrity and account for the effects of chemical exposure on uncharacteristic changes in concentration-dependent gene expression profiles. The results from these determinations of apparent cytotoxicity were annotated (yes/no) alongside the corresponding qNPA data for reference.At the conclusion of each treatment period, hepatocyte cultures (96-well) were washed with 1 volume of HBSS, lysed by addition of 25 ul ArrayPlate lysis buffer (HTG, Tucson, AZ), and 70 ul/well of Denaturation Oil, denatured by incubation at 95C for 10 min, and frozen at approximately -70C until analysis by nuclease protection assay (qNPA) (Roberts et al., 2007). For qNPA analysis, cell lysates were thawed at 50C for approximately 30 min, qNPA probes were added, and samples were incubated at 95C for 10 min to begin the detection process by denaturing the target RNA, dissociating the duplexes and secondary structure hybridization. At the conclusion of the hybridization period, S1 nuclease reagent was added to each sample to digest all nonprotected nucleotides at 50C for 60-90 min. […]

| Compound | outcome |
| --- | --- |
| CC1(C)CON(Cc2ccccc2Cl)C1=O | inactive |
| Cc1cnc(C2=NC(C)(C(C)C)C(=O)N2)c(C(=O)O)c1 (stereo not drawn) | inactive |
| CCCN(CC)CC1COC2(CCC(C(C)(C)C)CC2)O1 (stereo not drawn) | inactive |
| CC(C)N1C(=O)c2ccccc2NS1(=O)=O | inactive |
| COc1ccc(-c2ccccc2)cc1NNC(=O)OC(C)C | inactive |
| CC(C)C1(C)N=C(c2ncccc2C(=O)O)NC1=O (stereo not drawn) | inactive |
| CCCCC(O)(Cn1cncn1)c1ccc(Cl)cc1Cl (stereo not drawn) | inactive |
| Clc1nc(Cl)nc(Nc2ccccc2Cl)n1 | inactive |
| O=C1C2CC=CCC2C(=O)N1SC(Cl)(Cl)Cl (stereo not drawn) | inactive |
| CCSC(=O)N1CCCCCC1 | inactive |
| CS(=O)(=O)c1ccc(C(=O)C2C(=O)CCCC2=O)c([N+](=O)[O-])c1 | inactive |
| Cn1c(-c2ccccc2)cc(-c2ccccc2)[n+]1C | inactive |
| N#CN=C1SCCN1Cc1ccc(Cl)nc1 | inactive |
| Nc1c(Cl)c(F)nc(OCC(=O)O)c1Cl | inactive |
| CSC(=O)c1c(C(F)F)nc(C(F)(F)F)c(C(=O)SC)c1CC(C)C | inactive |
| CCOc1nc(C(Cl)(Cl)Cl)ns1 | inactive |
| O=P(O)(O)CCCl | inactive |
| O=C(O)c1c(Cl)ccc2cc(Cl)cnc12 | inactive |
| Cc1c(COC(=O)[C@@H]2[C@H](/C=C(\Cl)C(F)(F)F)C2(C)C)cccc1-c1ccccc1 | inactive |
| COP(=O)(OC)O/C(C)=C/C(=O)N(C)C | inactive |
| CO/N=C(/C1=NOCCO1)c1ccccc1Oc1ncnc(Oc2ccccc2Cl)c1F | inactive |
| Clc1cccc(C(Cl)(Cl)Cl)n1 | inactive |
| COCc1cnc(C2=NC(C)(C(C)C)C(=O)N2)c(C(=O)O)c1 (stereo not drawn) | inactive |
